The source holds several records for some structures; these can differ, active in one and inactive in another. Activity calls are given as the source filed them. The calls were made as follows: active = hit-call score of the fitted dose curve at least 0.9, where 1 is the maximum; inactive = score below 0.9.

The experiment in a line: ATG_NRF2_ARE_CIS: Attagene CIS-FACTORIAL HepG2 Assay for human Nuclear Factor Erythroid 2 Related Factor 2 (NFR2) response to Antioxidant Response Elements (ARE) (AID 2282992). As to conditions: HepG2 Attagene ARE/NRF2 reporter, transcription factor activity; actives raise or lower the signal. The method, then:
ATG_CIS is a cell-based, multiplexed-readout assay that uses HepG2, a human liver cell line, with measurements taken at 24 hours after chemical dosing in a 24-well plate.ATG_NRF2_ARE_CIS is one of 52 assay component(s) measured or calculated from the ATG_CIS assay. It is designed to make measurements of mRNA induction, a form of inducible reporter, as detected with fluorescence intensity signals by Reverse transcription polymerase chain reaction (RT-PCR) and Capillary electrophoresis technology.Data from the assay component ATG_NRF2_ARE_CIS was analyzed into 1 assay endpoint. This assay endpoint, ATG_NRF2_ARE_CIS, was analyzed with bidirectional fitting relative to DMSO as the negative control and baseline of activity. Using a type of inducible reporter, measures of mRNA for gain or loss-of-signal activity can be used to understand the reporter gene at the transcription factor-level as they relate to the gene NFE2L2. Furthermore, this assay endpoint can be referred to as a primary readout, because this assay has produced multiple assay endpoints where this one serves a reporter gene function. To generalize the intended target to other relatable targets, this assay endpoint is annotated to the dna binding intended target family, where the subfamily is basic leucine zipper.
Human liver HepG2 cells are transiently transfected with multiple reporter transcription units (MRTUs) in 6-well plates using FuGene 6 reagent (Roche; 3 ml FuGene/1 mg DNA). The MRTU constructs are regulated by a cis-regulating element (promoter). […] A major difference between the CIS and TRANS system is that in CIS activities of endogenous TFs are measured, whereas the TRANS assay evaluates changes in activities of exogenous, chimeric NR-Gal4 proteins. […] At the end of 24 hour incubation, total RNA was isolated using TriZol reagent (Invitrogen). The isolated RNA is then reverse-transcribed using oligo(dT) primer and Mo-MLV reverse transcriptase (Invitrogen) with DNAse I (Ambion) treatment for 30 min. The one-tenth of the produced cDNA was amplified by PCR using Taq DNA polymerase (Invitrogen) and two reporter sequence-specific primers. The PCR products were fluorescently labeled by primer extension with 6-arboxyfluorescein (6-FAM) 5'-labeled reporter sequence-specific primer (2 min at 95 C, 20 s at 68 C and 10 min at 72 C) and these products were digested with 5U of HpaI (New England Biolabs) for 2h at 37 C. The fragments were purified using Qiaquick PCR columns (Qiagen), analyzed on an ABI 3130xL genetic analyzer (Applied Biosystems) with peak positions identified by using a set of X-rhodamine (ROX)-labeled MapMarker1000 molecular weight standards (BioVentures). The raw capillary electrophoresis data was processed using Attagraph software (Attagene).
In general, AC50 refers to the midpoint of the concentration-response curve, whichever way the signal moves. As to `FC(F)C(F)(F)OCC(Cn1cncn1)c1ccc(Cl)cc1Cl` (stereo not given), the AC50 is 35.9 µM (active).

As to `O=C(O)c1cc(Oc2ccc(C(F)(F)F)cc2Cl)ccc1[N+](=O)[O-]`, the molecule was called inactive.

Take `CCOP(=S)(Oc1cnc(C(C)(C)C)nc1)OC(C)C` (stereo not given): the concentration at half-maximal activity (AC50) is 14.1 µM (active). On the same count and under the same terms, then `CC(COc1ccc(Oc2ccccc2)cc1)Oc1ccccn1` (stereo not given), with 7.23 µM (active). For `CC(C1CC1)C(O)(Cn1cncn1)c1ccc(Cl)cc1` (stereo not given), the result was inactive.

With `CSC1=N[C@@](C)(c2ccccc2)C(=O)N1Nc1ccccc1`, the AC50 was 4.24 µM (active). Same read-out and setting: then `CC(C)=CC1C(C(=O)OCN2C(=O)C3=C(CCCC3)C2=O)C1(C)C` (stereo not given), with 16.2 µM (active). The same measure, in the same setting: then `C[Si](Cn1cncn1)(c1ccc(F)cc1)c1ccc(F)cc1`, with 11.8 µM (active).

As to `O=[N+]([O-])c1cc(C(F)(F)F)c(Cl)c([N+](=O)[O-])c1Nc1ncc(C(F)(F)F)cc1Cl`, the AC50 was 2.7 µM (active) and the molecule was classed as inactive.

Consider `COc1cccc(C(=O)NN(C(=O)c2cc(C)cc(C)c2)C(C)(C)C)c1C`, for which the result was inactive. For the molecule `CC1=NNC(=O)N(/N=C/c2cccnc2)C1`, the outcome was inactive. `CCCOCC(=Nc1ccc(Cl)cc1C(F)(F)F)n1ccnc1`: the AC50 was 7 µM (active). `COP(=O)(OC)OC(Br)C(Cl)(Cl)Br` (stereo not given): the outcome was inactive. As to `CCCCOC(=O)c1ccccc1C(=O)O`, the molecule was called inactive. Still for that read-out and setting: then `S=C1NCCN1`, with “inactive”.

`CC(C)[C@H](C(=O)O[C@H](C#N)c1cccc(Oc2ccccc2)c1)c1ccc(Cl)cc1`: the AC50 was 0.938 µM (active). As to `CCC(=NOC/C=C/Cl)C1=C(O)CC(C2CCOCC2)CC1=O` (stereo not given), the molecule was classed as inactive.

For the molecule `CCNc1nc(Cl)nc(NC(C)(C)C#N)n1`, the molecule was called inactive. On to `CCOP(=S)(OCC)Oc1cc(C)nc(C(C)C)n1`, for which the AC50 was 15.9 µM (active). Regarding `CCc1cccc(CC)c1N(COC)C(=O)CCl`, the AC50 was 3.31 µM (active). Consider `CC(Oc1cccc(Cl)c1)C(=O)O` (stereo not given), for which the outcome was inactive. On to `Nc1c(Cl)cc([N+](=O)[O-])cc1Cl`, for which the half-maximal activity concentration (AC50) is 41.1 µM (active). For the molecule `CNC(=O)ON=C(C)SC`, the call was inactive.

Consider `COP(=O)(OC)C(O)C(Cl)(Cl)Cl` (stereo not given), for which the AC50 was 29.9 µM (active).

Turning to `CCCOc1nn(C(=O)NS(=O)(=O)c2ccccc2C(=O)OC)c(=O)n1C`, the molecule was called inactive.

Take `CCOP(=S)(OCC)OC(Cl)C(Cl)(Cl)Cl` (stereo not given): the AC50 is 50 µM (active).

Consider `CCOP(=O)(NC(C)C)Oc1ccc(SC)c(C)c1` (stereo not given), for which the AC50 is 5.22 µM (active). `CN(C)C(=O)Nc1cccc(C(F)(F)F)c1`: the result was inactive. On to `COP(=O)(OC)SCn1c(=O)oc2cc(Cl)cnc21`, for which the AC50 is 8.25 µM (active).

As for `Cc1nn(-c2cc(NS(C)(=O)=O)c(Cl)cc2Cl)c(=O)n1C(F)F`, the molecule was called inactive. Still for that read-out and setting: next, `CN(C)NC(=O)CCC(=O)O`: “inactive”. As to `CCC(=O)Nc1ccc(Cl)c(Cl)c1`, the AC50 is 30.7 µM (active). For `CCc1cnc(C2=NC(C)(C(C)C)C(=O)N2)c(C(=O)O)c1` (stereo not given), the molecule was called inactive. For `CSc1nnc(C(C)(C)C)c(=O)n1N`, the call was inactive. Take `COc1ccc(C(=CC(=O)N2CCOCC2)c2ccc(Cl)cc2)cc1OC`: the AC50 was 8.76 µM (active). Turning to `CCOP(=S)(OCC)Oc1ccc2c(C)c(Cl)c(=O)oc2c1`, the AC50 was 2.75 µM (active). Still for that read-out and setting: next, `CCc1cccc(C)c1N(C(=O)CCl)C(C)COC` (stereo not given): 5.18 µM (active). As to `CSc1nc(NC(C)C)nc(NC(C)C)n1`, the AC50 was 10 µM (active). On to `CCOC(=O)COc1cc(-c2nn(C)c(OC(F)F)c2Cl)c(F)cc1Cl`, for which the molecule was classed as inactive.

For the origin of these results see PubChem BioAssay (EPA / NIEHS).
